Shown is part of a subset that was picked to be rich in hits.
IDE exosite FP: exo-site inhibitors of human IDE, primary screen, biochemical, fluorescence anisotropy, probe displacement; Insulin-degrading enzyme (Homo sapiens), P14735; purified IDE, FL-6b probe fluorescence polarization; active compounds read low; z-score at 20 µM; 17,000 compounds, 6.3% hits; AID 1259349, 2017;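 active = z-score of -3 or lower, meaning strong loss of probe binding signal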;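 also: His-tagged human IDE residues 42-1019 made in E. coli with 30 nM FL-6b probe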
Target sequence (P14735 42-1019 limits assumed): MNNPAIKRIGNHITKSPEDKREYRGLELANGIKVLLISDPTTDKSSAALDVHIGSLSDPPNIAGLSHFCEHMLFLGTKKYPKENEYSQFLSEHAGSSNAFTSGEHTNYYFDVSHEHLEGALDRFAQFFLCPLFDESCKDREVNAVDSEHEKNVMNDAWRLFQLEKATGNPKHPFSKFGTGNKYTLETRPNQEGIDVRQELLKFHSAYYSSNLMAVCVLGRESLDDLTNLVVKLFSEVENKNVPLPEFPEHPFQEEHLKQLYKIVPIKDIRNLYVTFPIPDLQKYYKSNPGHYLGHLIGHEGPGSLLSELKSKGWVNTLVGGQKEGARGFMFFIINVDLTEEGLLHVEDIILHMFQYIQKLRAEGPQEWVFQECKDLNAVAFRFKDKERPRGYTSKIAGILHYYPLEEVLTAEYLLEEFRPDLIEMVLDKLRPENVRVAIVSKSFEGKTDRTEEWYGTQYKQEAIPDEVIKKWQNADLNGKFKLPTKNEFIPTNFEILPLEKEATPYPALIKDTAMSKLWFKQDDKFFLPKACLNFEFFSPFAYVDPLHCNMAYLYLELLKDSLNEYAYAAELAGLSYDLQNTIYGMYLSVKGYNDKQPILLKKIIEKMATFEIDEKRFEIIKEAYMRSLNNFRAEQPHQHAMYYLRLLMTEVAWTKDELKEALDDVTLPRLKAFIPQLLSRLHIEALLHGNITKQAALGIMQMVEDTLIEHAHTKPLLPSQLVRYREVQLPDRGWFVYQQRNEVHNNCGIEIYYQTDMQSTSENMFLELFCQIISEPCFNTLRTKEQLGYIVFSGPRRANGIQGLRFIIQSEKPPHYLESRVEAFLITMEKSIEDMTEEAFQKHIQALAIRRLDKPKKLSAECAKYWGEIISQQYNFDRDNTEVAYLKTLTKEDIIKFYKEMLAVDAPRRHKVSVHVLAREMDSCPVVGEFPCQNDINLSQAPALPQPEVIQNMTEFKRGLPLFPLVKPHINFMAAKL
An asterisk follows results filed as active; ! = a repeat was not active.

SMILES	IDE exosite FP
COCC(=O)N1CCCCN2[C@H](CO)[C@@H](c3ccc(C#Cc4cccnc4)cc3)[C@H]2C1	2.7
OC[C@@H]1[C@H](c2ccc(-c3ccccc3F)cc2)[C@@H]2CN(Cc3cccnc3)CCCCN12	-1.2
COc1cccc(C#Cc2ccc([C@H]3[C@@H](CO)N(C(=O)C4CCC4)[C@H]3C#N)cc2)c1	3.6
CCC(=O)N1CC[C@H]2[C@H](CO)Nc3ccc(C#Cc4ccccc4F)cc3[C@H]21	3.7
O=S(=O)(Cc1ccccc1)N1CCCCN2[C@H](CO)[C@@H](c3ccc(C#Cc4ccccc4)cc3)[C@@H]2C1	-0.14
Cc1ccccc1-c1ccc([C@H]2[C@H](CO)N3CCCCN(C(=O)Nc4ccccc4)C[C@@H]23)cc1	-3.9*
CCCC(=O)Nc1ccc2c(c1)OC[C@H](C)N(C(=O)c1cccnc1)C[C@H](C)[C@@H](OC)CN(C)C2=O	0.27
O=C(C[C@@H]1CC[C@@H]2[C@H](COC[C@@H](O)CN2Cc2nccs2)O1)NCc1ccccc1Cl	-0.62
Cc1ccc(-c2ccc([C@@H]3[C@H](CO)N4C(=O)CN(C(=O)c5ccccc5)C[C@@H]34)cc2)cc1	1.6
Cc1ccc(-c2ccc([C@H]3[C@@H](CO)N4C(=O)CN(C(=O)c5cccnc5)C[C@@H]34)cc2)cc1	-1.7
O=S(=O)(c1cccs1)N1CCCCN2[C@H](C1)[C@@H](c1ccc(/C=C/c3ccccc3)cc1)[C@@H]2CO	-0.47
O=C(NC1CCCC1)N1CCCCN2[C@H](C1)[C@@H](c1ccc(-c3cncnc3)cc1)[C@@H]2CO	3.6
COc1ccccc1C#Cc1ccc([C@@H]2[C@@H](CO)N3CCCCN(S(C)(=O)=O)C[C@H]23)cc1	-5.6*
Cc1ccccc1-c1ccc(C2[C@@H]3CN(C(=O)Nc4ccc(F)cc4)C[C@H]2N3)cc1 (stereo not given in full)	-11*
O=C(C1CC1)N1CC(=O)N2[C@H](C1)[C@@H](c1ccc(C#Cc3cccc(F)c3)cc1)[C@@H]2CO	-2.9
Cc1ccccc1-c1ccc([C@@H]2[C@@H](CO)N3C(=O)CN(C(=O)c4ccncc4)C[C@@H]23)cc1	-3.5*
OC[C@H]1[C@@H](c2ccc(-c3ccc(F)cc3)cc2)[C@H]2CN(CCC(F)(F)F)CCCCN21	1.7
O=S(=O)(Cc1ccccc1)N1CCCCN2[C@H](C1)[C@H](c1ccc(C#Cc3ccccc3)cc1)[C@@H]2CO	5.9
O=C(C1CCC1)N1CC(=O)N2[C@@H](CO)[C@@H](c3ccc(C#CCc4ccccc4)cc3)[C@@H]2C1	-3.3*
CO[C@H](CN(C)C(=O)c1cc(Cl)cc(Cl)c1)[C@@H](C)CN(C(=O)Nc1ccc(F)cc1)[C@@H](C)CO	1.8
CN1C(=O)c2cc(NS(=O)(=O)c3cccc(F)c3)ccc2OC[C@@H]2O[C@@H](CC(=O)N3CCc4ccccc4C3)CC[C@H]21	-0.56
CCCNC(=O)N1CC2(CN(Cc3cccc(F)c3)C2)c2c([nH]c3cc(OC)ccc23)[C@@H]1CO	0.28
CCS(=O)(=O)NCC[C@@H]1CC[C@@H](NS(=O)(=O)c2ccccc2C)[C@H](CO)O1	0.94
CN1C(=O)c2cc(NC(=O)c3cnccn3)ccc2OC[C@H]2O[C@@H](CC(=O)N[C@H]3CCN(Cc4ccccc4)C3)CC[C@H]21	0.95
O=C(c1ccc(F)cc1)N1CCCCN2[C@H](CO)[C@H](c3ccc(C#CC4(O)CCCC4)cc3)[C@H]2C1	-3.2*
SMILES	IDE exosite FP
O=C(NC[C@@H]1N[C@@H](CO)[C@H]1c1ccccc1)C1CCCC1	2.3
C[C@@H]1CN([C@@H](C)CO)C(=O)c2cc(-c3ccc(C#N)cc3)cnc2O[C@H]1CN(C)Cc1cccnc1	0.5
COc1cccc(-c2ccc([C@@H]3[C@H](CO)N4CCCCN(CC5CC5)C[C@@H]34)cc2)c1	-2.4
O=C(Nc1ccccc1F)N1CCCCN2[C@H](CO)[C@H](c3ccc(C#Cc4ccccc4)cc3)[C@@H]2C1	-1.7
CC(C)NC(=O)N1CCCCN2[C@H](C1)[C@H](c1ccc(C#C[C@@H](C)O)cc1)[C@@H]2CO	1.2
O=C(c1cccc(F)c1)N1CCCCN2[C@H](C1)[C@H](c1ccc(/C=C/c3ccccc3)cc1)[C@@H]2CO	0.48
O=C(C1CCOCC1)N1CC(=O)N2[C@H](C1)[C@@H](c1ccc(C#CC3CC3)cc1)[C@@H]2CO	-1.1
O=C(c1cccnc1)N1CCCCN2[C@H](CO)[C@@H](c3ccc(C#Cc4ccccn4)cc3)[C@@H]2C1	-2.6
COc1ccccc1-c1ccc2c(c1)O[C@@H](CN(C)CC1CCOCC1)[C@H](C)CN([C@H](C)CO)S2(=O)=O	1.3
N#C[C@H]1[C@H](c2ccccc2-c2ccccc2F)[C@@H](CO)N1C(=O)C1CC1	3.4
O=C(C1CCOCC1)N1CC(=O)N2[C@H](CO)[C@@H](c3ccc(/C=C/c4ccccc4)cc3)[C@H]2C1	-2.1
COc1ccccc1S(=O)(=O)N1CC[C@@H]2[C@@H](CO)N(C)c3ccc(-c4cccc(C#N)c4)cc3[C@@H]21	0.58
Cc1ccccc1-c1ccc([C@H]2[C@H]3CN(C(=O)Nc4ccc(F)cc4)CC(=O)N3[C@H]2CO)cc1	-7*
O=S(=O)(Cc1ccccc1)N1CCCCN2[C@H](C1)[C@@H](c1ccc(C#Cc3ccccc3)cc1)[C@@H]2CO	-1.9
CC(C)COC(=O)N(C)C[C@@H]1OCc2ccccc2-c2ccccc2C(=O)N([C@H](C)CO)C[C@@H]1C	-0.18
CCC(=O)N1CC(=O)N2[C@H](CO)[C@@H](c3ccc(-c4ccccc4F)cc3)[C@@H]2C1	-5.2*
O=C(NC1CCCCC1)N1C[C@@H]2N[C@H](C1)C2c1ccc(-c2ccc(F)cc2)cc1 (stereo not given in full)	2.2
O=C(c1ccc2c(c1)OCO2)N1CC(=O)N2[C@@H](CO)[C@H](c3ccc(C#Cc4ccccc4)cc3)[C@@H]2C1	-4.3*
O=C(C1CCOCC1)N1CC(=O)N2[C@H](CO)[C@H](c3ccc(/C=C/c4ccccc4)cc3)[C@@H]2C1	-4.8*
CS(=O)(=O)N1CC(=O)N2[C@H](CO)[C@H](c3ccc(C#Cc4ccccc4)cc3)[C@@H]2C1	-5.4*
CN1C(=O)c2cc(NC(=O)c3ccc4c(c3)OCO4)ccc2OC[C@@H]2O[C@H](CC(=O)O)CC[C@@H]21	-0.77
O=C(c1ccncc1)N1CCCCN2[C@H](CO)[C@@H](c3ccc(C#Cc4ccccn4)cc3)[C@@H]2C1	-1.9
O=C(C[C@H]1CC[C@H]2[C@@H](COC[C@@H](O)CN2Cc2ccc(F)cc2)O1)NCCc1ccccc1	-0.51
COCC(=O)N1[C@H](C#N)[C@H](c2ccccc2-c2cccc(C)c2)[C@H]1CO	-0.54
OC[C@H]1[C@H](c2ccc(-c3ccccc3)cc2)[C@@H]2CN(Cc3cncnc3)CCCCN12	0.39
CCC(=O)Nc1ccc2c(c1)OC[C@@H](C)N(Cc1ccccc1)C[C@H](C)[C@@H](OC)CN(C)C2=O	0.52
CN(C)CC#Cc1ccc([C@@H]2[C@H](CO)N3C(=O)CN(C(=O)c4cccnc4)C[C@@H]23)cc1	3.6
N#C[C@@H]1[C@@H](c2ccc(-c3cncnc3)cc2)[C@H](CO)N1C(=O)CN1CCOCC1	2.7
